Several values for one entry are separate records, joined by “and”; a condition that tells them apart may be missing. Equal values may be shown once. Results with a measured potency or affinity are listed apart.
Legend:
Klebsiella pneumoniae = conditions: Concentration 32 ug.mL-1, ASSAY_TEST Inhibition of Bacterial Growth, detection method Absorption (OD600), MEDIA CAMHB, plate type 384well, NBS, CORNING #3640, time 18 hr
Candida albicans = conditions: 32 ug/mL
Cryptococcus neoformans = conditions: Concentration 32 ug.mL-1, ASSAY_TEST Inhibition of Fungal Growth, detection method Resazurin, Absorption (OD600-OD570), plate type 384well, NBS, CORNING #3640

Compound | Inhibition (Klebsiella pneumoniae; 32 ug/mL) | Inhibition (Candida albicans) | Inhibition (Cryptococcus neoformans; 32 ug/mL) | Inhibition (Klebsiella pneumoniae) [%] | Inhibition (Cryptococcus neoformans) [%]
O=C1ON(C(=O)OCc2ccccc2)CC1Cc1ccccc1 (stereo not given) | 2.56% and 10.07% | 4.94% and 2.48% | 7.64% and 2.52% |  | 
CC1CN(C(=O)OCc2ccccc2)OC1=O (stereo not given) | 1.37% and 8.3% and 6.85% |  |  |  | 
O=C(OCc1ccccc1)N1OC(O)C2CCCCC21 (stereo not given) |  | 6.56% |  | 8.05 | -9.13
CCCCCCCC1CN(S(=O)(=O)c2ccc(C)cc2)N(C(=O)OC(C)(C)C)C1O (stereo not given) |  | 2.88% |  | -2.15 | -7.05
CC(C)(C)OC(=O)N1C(=O)C(Cc2ccccc2)CN1S(=O)(=O)c1ccc([N+](=O)[O-])cc1 (stereo not given) | 6.28% and 7.63% and -5.45% |  | -5.52% and -6.93% and -6.97% |  | 
CC1CN(C(=O)OCc2ccccc2)OC1O (stereo not given) |  | 2.95% |  | 4.15 | -0.06
CCCCCCCC1CN(S(=O)(=O)c2ccc(C)cc2)N(C(=O)OC(C)(C)C)C1=O (stereo not given) |  | 1.48% |  | 0.4 | -13.28
CC(C)(C)OC(=O)N1C(O)C(Cc2ccccc2)CN1S(=O)(=O)c1ccc([N+](=O)[O-])cc1 (stereo not given) | 9.89% and 6.63% and 13.09% |  | -4.16% and -1.5% and -1.29% |  | 
CC1CN(S(=O)(=O)c2ccc([N+](=O)[O-])cc2)N(C(=O)OC(C)(C)C)C1O (stereo not given) |  | 0.59% |  | -4.4 | -8.44
CC1CN(S(=O)(=O)c2ccc([N+](=O)[O-])cc2)N(C(=O)OC(C)(C)C)C1=O (stereo not given) | 7.28% and 7.49% and 8.98% |  | -7.3% and -1.18% and -10.38% |  | 
